# Measurements as given in PubChem BioAssay (Tox21).
# Results filed as inconclusive are left out. Entries that show only a call come without a potency. Values without a mark were called inactive. Calls of active or inactive are those of the source. Calls come from the whole dose curve; as a rule, active = well fitted curve in the direction sought with a large enough effect in the repeat runs; inconclusive = weak or mixed curves; inactive = no such curve, though single readings can be large; an effect the other way counts as inactive or inconclusive.
# Assays:
# [1] = target: Cytochrome P450 2D6 (Homo sapiens) (UniProt P10635); test: Cytochrome P450 Family 2 Subfamily D Member 6 (CYP2D6) small molecule antagonists: luciferase reporter qHTS assay (AID 1671196); conditions: P450-Glo CYP2D6 enzyme assay, luciferin luminescence, 1 h; series mostly up to 115 µM; note: nearly all actives have a fitted effect of over 50% in size
# Procedure, shortened: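 Room-temperature luminescent CYP2D6 activity assay: compound preincubated 10 min with enzyme–substrate mix, NADPH-initiated reaction 1 h, detection reagent 20 min before reading.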
# [2] = target: Cytochrome P450 2C19 (Homo sapiens) (UniProt P33261); test: Cytochrome P450 Family 2 Subfamily C Member 19 (CYP2C19) small molecule antagonists: luciferase reporter qHTS assay (AID 1671197); conditions: P450-Glo CYP2C19 enzyme, luciferin luminescence, 1 h; series mostly up to 52.9 µM; note: nearly all actives have a fitted effect of over 65% in size
# Procedure, shortened: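 P450-Glo CYP2C19 screening system; proluciferin substrate; DMSO compound stocks; 10 min RT preincubation; NADPH regeneration, 1 h at 37C; luciferin detection reagent, 20 min RT; luminescence as RLU.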
# [3] = target: Cytochrome P450 2C9 (Homo sapiens) (UniProt P11712); test: Cytochrome P450 Family 2 Subfamily C Member 9 (CYP2C9) small molecule antagonists: luciferase reporter qHTS assay (AID 1671198); conditions: P450-Glo CYP2C9 enzyme assay, luciferin luminescence; series mostly up to 115 µM; note: nearly all actives have a fitted effect of over 50% in size
# Procedure, shortened: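 CYP2C9 activity was measured with a P450-Glo proluciferin substrate. Enzyme–substrate mix was held with compound for 10 min at room temperature, then NADPH regeneration solution was added for 1 h at 37C. Luciferin product was read as luminescence.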
# [4] = target: Voltage-gated inwardly rectifying potassium channel KCNH2 (Homo sapiens) (UniProt Q12809); test: Human Ether-a-go-go-Related Gene (hERG) channel small molecule antagonists: fluorescence cell-based qHTS assay (AID 1671200); conditions: hERG-U2OS cells, FluxOR thallium flux fluorescence; series mostly up to 76.8 µM; note: nearly all actives have a fitted effect of over 50% in size
# Procedure, shortened: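 Thallium flux as potassium surrogate: FluxOR II dye loaded 1 h at room temperature into hERG-expressing U2OS cells, then stimulus buffer added after 10 min. Kinetic 480 nm excitation/540 nm emission read, 2 min.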
# [5] = target: Cytochrome P450 3A4 (Homo sapiens) (UniProt P08684); test: Cytochrome P450 Family 3 Subfamily A Member 4 (CYP3A4) small molecule antagonists: luciferase reporter qHTS assay (AID 1671201); conditions: P450-Glo CYP3A4 enzyme, luciferin luminescence, 1 h; series mostly up to 115 µM; note: nearly all actives have a fitted effect of over 50% in size
# Procedure, shortened: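 Recombinant human CYP3A4 converts a proluciferin substrate to luciferin over 1 h at room temperature after NADPH regeneration solution is added (compound preincubated 10 min); detection reagent stops reaction, luminescence read 20 min later as relative units.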
# [6] = target: Cytochrome P450 1A2 (Homo sapiens) (UniProt P05177); test: Cytochrome P450 Family 1 Subfamily A Member 2 (CYP1A2) small molecule antagonists: luciferase reporter qHTS assay (AID 1671199); conditions: P450-Glo CYP1A2 enzyme, luciferin luminescence, 1 h; series mostly up to 53 µM; note: nearly all actives have a fitted effect of over 50% in size
# Procedure, shortened: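 Room-temperature CYP1A2 reaction with proluciferin substrate: compounds added from DMSO, 10 min preincubation, NADPH regeneration for 1 h. Luciferin detection reagent then added; luminescence recorded as RLU.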
# Potency is the fitted concentration of half-maximal effect.
# Sequence of Cytochrome P450 3A4 (Homo sapiens) (P08684 whole entry, looked up): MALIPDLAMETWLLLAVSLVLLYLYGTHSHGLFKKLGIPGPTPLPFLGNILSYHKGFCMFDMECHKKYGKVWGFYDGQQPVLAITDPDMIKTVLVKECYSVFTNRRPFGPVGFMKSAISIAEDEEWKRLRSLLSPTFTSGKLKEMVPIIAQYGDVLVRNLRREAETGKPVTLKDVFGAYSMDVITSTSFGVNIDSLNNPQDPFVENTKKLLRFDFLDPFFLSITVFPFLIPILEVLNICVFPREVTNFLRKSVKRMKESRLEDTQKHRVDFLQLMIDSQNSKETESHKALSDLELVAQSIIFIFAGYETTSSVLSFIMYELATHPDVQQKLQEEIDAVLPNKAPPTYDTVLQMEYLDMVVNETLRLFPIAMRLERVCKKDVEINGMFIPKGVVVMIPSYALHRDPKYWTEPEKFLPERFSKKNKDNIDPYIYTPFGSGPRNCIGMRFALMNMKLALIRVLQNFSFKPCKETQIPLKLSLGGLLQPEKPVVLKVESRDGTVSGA
# Sequence of Cytochrome P450 2C19 (Homo sapiens) (P33261 whole entry, looked up): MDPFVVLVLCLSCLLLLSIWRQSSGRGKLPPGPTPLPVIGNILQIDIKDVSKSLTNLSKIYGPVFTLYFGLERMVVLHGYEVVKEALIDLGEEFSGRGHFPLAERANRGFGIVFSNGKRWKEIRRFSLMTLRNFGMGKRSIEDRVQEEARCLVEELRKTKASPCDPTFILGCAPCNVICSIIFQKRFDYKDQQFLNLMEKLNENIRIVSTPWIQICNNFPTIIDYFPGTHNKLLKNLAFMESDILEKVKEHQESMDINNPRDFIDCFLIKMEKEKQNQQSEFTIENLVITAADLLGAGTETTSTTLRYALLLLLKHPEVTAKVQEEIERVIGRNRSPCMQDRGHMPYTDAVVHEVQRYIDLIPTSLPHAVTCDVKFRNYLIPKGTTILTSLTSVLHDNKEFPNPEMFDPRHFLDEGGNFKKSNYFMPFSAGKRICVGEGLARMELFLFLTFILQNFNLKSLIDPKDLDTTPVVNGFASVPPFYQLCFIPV
# Sequence of Voltage-gated inwardly rectifying potassium channel KCNH2 (Homo sapiens) (Q12809 whole entry, looked up): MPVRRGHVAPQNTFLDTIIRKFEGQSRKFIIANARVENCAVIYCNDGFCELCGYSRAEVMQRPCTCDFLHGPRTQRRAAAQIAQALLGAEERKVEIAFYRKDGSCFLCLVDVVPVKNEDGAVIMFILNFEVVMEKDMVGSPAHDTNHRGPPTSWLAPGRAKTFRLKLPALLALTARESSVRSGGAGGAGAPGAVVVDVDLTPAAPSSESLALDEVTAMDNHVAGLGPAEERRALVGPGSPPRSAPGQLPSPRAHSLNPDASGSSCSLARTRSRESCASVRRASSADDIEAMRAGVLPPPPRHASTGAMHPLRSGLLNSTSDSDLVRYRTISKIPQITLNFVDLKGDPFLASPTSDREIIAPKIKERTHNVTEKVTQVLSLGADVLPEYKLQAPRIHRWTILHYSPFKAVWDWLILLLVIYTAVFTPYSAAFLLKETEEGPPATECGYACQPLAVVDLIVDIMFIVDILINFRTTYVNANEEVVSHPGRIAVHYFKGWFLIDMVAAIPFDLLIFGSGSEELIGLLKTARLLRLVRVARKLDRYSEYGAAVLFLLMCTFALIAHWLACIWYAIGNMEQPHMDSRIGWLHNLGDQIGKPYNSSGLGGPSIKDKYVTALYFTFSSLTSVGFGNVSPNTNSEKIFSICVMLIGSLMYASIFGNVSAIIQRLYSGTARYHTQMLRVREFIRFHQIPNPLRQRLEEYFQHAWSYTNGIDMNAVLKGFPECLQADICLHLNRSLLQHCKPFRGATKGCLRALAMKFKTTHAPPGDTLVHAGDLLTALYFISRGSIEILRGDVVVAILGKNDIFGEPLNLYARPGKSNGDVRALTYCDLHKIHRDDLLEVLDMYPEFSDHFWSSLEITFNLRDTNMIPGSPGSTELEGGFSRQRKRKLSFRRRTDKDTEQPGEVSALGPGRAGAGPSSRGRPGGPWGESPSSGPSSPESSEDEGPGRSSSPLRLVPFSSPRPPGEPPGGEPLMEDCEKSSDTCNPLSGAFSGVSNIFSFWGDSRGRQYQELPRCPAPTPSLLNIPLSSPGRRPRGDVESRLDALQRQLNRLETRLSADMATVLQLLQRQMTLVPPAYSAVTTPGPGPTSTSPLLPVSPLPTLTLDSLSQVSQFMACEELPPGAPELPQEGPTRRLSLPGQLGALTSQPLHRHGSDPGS
# Sequence of Cytochrome P450 1A2 (Homo sapiens) (P05177 whole entry, looked up): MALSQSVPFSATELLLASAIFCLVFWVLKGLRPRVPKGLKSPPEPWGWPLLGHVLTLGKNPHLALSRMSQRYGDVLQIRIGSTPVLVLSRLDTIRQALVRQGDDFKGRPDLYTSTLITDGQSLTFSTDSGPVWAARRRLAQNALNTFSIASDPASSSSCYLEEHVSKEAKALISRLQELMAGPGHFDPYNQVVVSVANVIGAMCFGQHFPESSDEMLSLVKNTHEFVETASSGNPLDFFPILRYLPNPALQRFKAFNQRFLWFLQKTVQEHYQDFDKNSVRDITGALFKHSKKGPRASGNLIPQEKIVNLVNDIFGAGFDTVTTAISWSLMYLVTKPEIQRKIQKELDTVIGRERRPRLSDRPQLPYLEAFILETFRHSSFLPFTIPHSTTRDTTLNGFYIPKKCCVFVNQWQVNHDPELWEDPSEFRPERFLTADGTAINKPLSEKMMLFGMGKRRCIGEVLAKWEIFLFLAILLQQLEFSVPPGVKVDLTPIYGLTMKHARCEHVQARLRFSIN
# Sequence of Cytochrome P450 2C9 (Homo sapiens) (P11712 whole entry, looked up): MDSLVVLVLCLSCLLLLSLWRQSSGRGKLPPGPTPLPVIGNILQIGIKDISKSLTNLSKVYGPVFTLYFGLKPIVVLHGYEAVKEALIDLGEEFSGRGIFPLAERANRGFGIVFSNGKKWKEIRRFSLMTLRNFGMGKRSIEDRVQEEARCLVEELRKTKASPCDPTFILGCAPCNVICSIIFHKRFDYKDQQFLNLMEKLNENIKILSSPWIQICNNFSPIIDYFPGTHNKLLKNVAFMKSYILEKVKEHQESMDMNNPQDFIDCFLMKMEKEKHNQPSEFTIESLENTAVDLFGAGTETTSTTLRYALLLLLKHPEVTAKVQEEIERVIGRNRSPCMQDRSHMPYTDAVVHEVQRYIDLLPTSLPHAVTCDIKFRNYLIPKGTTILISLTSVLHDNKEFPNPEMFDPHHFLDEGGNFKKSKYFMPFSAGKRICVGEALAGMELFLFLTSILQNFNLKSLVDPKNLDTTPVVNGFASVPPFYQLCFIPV
# Sequence of Cytochrome P450 2D6 (Homo sapiens) (P10635 whole entry, looked up): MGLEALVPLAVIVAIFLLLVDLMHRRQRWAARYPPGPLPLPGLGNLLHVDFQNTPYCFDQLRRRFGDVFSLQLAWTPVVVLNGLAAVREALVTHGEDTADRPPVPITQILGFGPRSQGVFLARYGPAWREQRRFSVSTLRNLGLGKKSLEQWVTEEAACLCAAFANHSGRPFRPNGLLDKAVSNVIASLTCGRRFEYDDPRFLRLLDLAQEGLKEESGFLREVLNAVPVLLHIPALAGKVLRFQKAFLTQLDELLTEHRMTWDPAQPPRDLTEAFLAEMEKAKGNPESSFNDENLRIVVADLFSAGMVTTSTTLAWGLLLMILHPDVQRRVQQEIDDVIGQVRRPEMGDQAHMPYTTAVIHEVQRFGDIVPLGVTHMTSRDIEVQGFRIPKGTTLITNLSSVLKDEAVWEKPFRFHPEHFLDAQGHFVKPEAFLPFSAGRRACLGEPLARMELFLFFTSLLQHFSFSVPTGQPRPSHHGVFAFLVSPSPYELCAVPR
SMILES,Potency [1],Potency [2],Potency [3],Potency [4],Potency [5],Potency [6],"activity change, negative = inhibition [1]","activity change, negative = inhibition [4]"
NC(=O)c1ccncc1,inactive,inactive,inactive,inactive,inactive,–,–,–
Cc1cc(C)cc(N)c1,5.09 µM (active),7.19 µM (active),11.4 µM (active),inactive,3.21 µM (active),–,–,–
CCC(=O)OC,inactive,inactive,inactive,inactive,inactive,–,–,–
O=C(Nc1cccc2c(=O)cc(-c3nn[nH]n3)oc12)c1ccc(OCCCCc2ccccc2)cc1,inactive,inactive,7.76 µM (active),inactive,inactive,–,–,–
CC(CO)CO,inactive,inactive,inactive,inactive,inactive,–,–,–
CCC1CO1 (centres undefined),inactive,inactive,inactive,inactive,inactive,–,–,–
CC(C)(c1ccccc1)c1ccccc1,58.8 µM (active),inactive,inactive,–,inactive,–,–,–
C=C(C)CCCC(C)CCO (centres undefined),inactive,39.9 µM (active),39.9 µM (active),inactive,28.3 µM (active),–,–,–
O=C(Cn1ccnc1[N+](=O)[O-])NCCO,inactive,inactive,inactive,inactive,inactive,–,–,–
CCC(C)COC(=O)CC(C)C (centres undefined),inactive,inactive,71 µM (active),inactive,inactive,–,–,–
O[C@@H]1CO[C@H]2[C@@H]1OC[C@@H]2O,inactive,inactive,inactive,inactive,inactive,–,–,–
CCOC(=O)/C=C/C(=O)OCC,inactive,inactive,inactive,inactive,inactive,–,–,–
CCCCC(CC)CN (centres undefined),36.2 µM (active),inactive,inactive,inactive,inactive,–,–,–
CC[N+](CC)(CCNC(=O)C(=O)NCC[N+](CC)(CC)Cc1ccccc1Cl)Cc1ccccc1Cl,15.5 µM (active),inactive,inactive,inactive,inactive,–,–,–
C=CC(C)(CCC=C(C)C)OC(=O)CC(C)C (centres undefined),inactive,35.6 µM (active),35.6 µM (active),inactive,35.6 µM (active),–,–,–
CCCC(=O)C(=O)O,35.6 µM (active),inactive,inactive,inactive,inactive,–,–,–
CC(C)(C)C(=O)C(=O)O,inactive,inactive,inactive,inactive,inactive,–,–,–
COc1ccccc1N1CCN(CCCCNC(=O)c2ccc(-c3ccc(C(C)=O)cc3)cc2)CC1,2.19 µM (active),inactive,inactive,3.79 µM (active),inactive,–,–,–
C=C(C)[C@@H]1CCC2=CCC[C@@H](C)[C@]2(C)C1,inactive,11.2 µM (active),63.3 µM (active),inactive,71 µM (active),–,–,–
O=C1c2ccccc2C(=O)C1c1ccc(Br)cc1,inactive,1.55 µM (active),3.47 µM (active),inactive,inactive,–,–,–
CCOC(=O)c1ccc(O)c(O)c1,inactive,inactive,inactive,inactive,inactive,–,–,–

SMILES,Potency [1],Potency [2],Potency [3],Potency [4],Potency [5],Potency [6],"activity change, negative = inhibition [1]","activity change, negative = inhibition [4]"
Nc1ccc(N=Nc2ccccc2)c(N)c1,2.2 µM (active),24.7 µM (active),31 µM (active),17 µM (active),11 µM (active),–,–,–
CC1=C(CC=O)C(C)(C)CCC1,inactive,inactive,–,inactive,31.7 µM (active),inactive,–,–
Cc1cc(=O)c2c(O)c3c(O)cc(=O)c4c3c3c(cc(O)c1c23)C(C)(C)C=4O,–,inactive,–,–,–,–,-16.7% [at 23.6 µM],-4.56% [at 15.8 µM]
O=C1c2ccccc2C(=O)C1(O)O,35.8 µM (active),71.4 µM (active),–,inactive,inactive,–,–,–
c1ccc2sc(SN(C3CCCCC3)C3CCCCC3)nc2c1,1.25 µM (active),7.87 µM (active),–,inactive,–,–,–,–
C=Cc1ccc(S(=O)(=O)O)cc1,inactive,inactive,–,inactive,inactive,71 µM (active),–,–
Cc1ccccc1N=C(N)Nc1ccccc1C,0.0156 µM (active),inactive,–,inactive,–,inactive,–,–
C(=C\c1ccccc1)/c1ccccc1,inactive,44.4 µM (active),–,inactive,–,–,–,–
O=C1c2ccccc2C(=O)C1c1nc2ccccc2c(Br)c1O,inactive,inactive,–,inactive,–,10 µM (active),–,–
C=C1c2cccc(O)c2C(O)=C2C(=O)[C@]3(O)C(O)=C(C(N)=O)C(=O)[C@@H](N(C)C)[C@@H]3[C@@H](O)[C@H]12,inactive,inactive,–,inactive,inactive,inactive,–,–
c1ccc(C[n+]2cccc3ccccc32)cc1,3.17 µM (active),39.9 µM (active),–,inactive,inactive,–,–,–
O=C(O)CCc1nc(-c2ccccc2)c(-c2ccccc2)o1,inactive,inactive,–,inactive,inactive,inactive,–,–
C[C@@]12CCC[C@H]1[C@@H]1CC[C@H]3C[C@@H](O)CC[C@]3(C)[C@H]1CC2,inactive,7.76 µM (active),–,inactive,–,inactive,–,–
CCCCCCCCOc1ccc(C(=O)O)cc1,inactive,49.7 µM (active),–,inactive,inactive,–,–,–
Brc1cc2ccccc2c2ccccc12,inactive,40.2 µM (active),–,inactive,–,–,–,–
CCCCCCCC/C=C\CCCCCCCCO,inactive,inactive,–,inactive,inactive,28.2 µM (active),–,–
C=C(C)C(=O)OCCOCCOC(=O)C(=C)C,inactive,8.94 µM (active),–,inactive,inactive,15.9 µM (active),–,–
O=C(/C=C/c1ccc(O)c(O)c1)O[C@@H]1C[C@@](OC(=O)/C=C/c2ccc(O)c(O)c2)(C(=O)O)C[C@@H](O)[C@@H]1O,inactive,12.3 µM (active),–,inactive,inactive,27.5 µM (active),–,–
CN1C(=O)OC(C)(C)C1=O,inactive,inactive,–,inactive,inactive,–,–,–
CCCCN1CCCC1C(=O)Nc1c(C)cc(C)cc1C (centres undefined),3.09 µM (active),–,inactive,inactive,–,inactive,–,–
COC(=O)[C@H]1[C@H]2C[C@@H]3c4[nH]c5cc(OC)ccc5c4CCN3C[C@H]2C[C@@H](OC(=O)/C=C/c2ccc(O)c(OC)c2)[C@@H]1OC,inactive,inactive,–,0.848 µM (active),–,–,–,–

SMILES,Potency [1],Potency [2],Potency [3],Potency [4],Potency [5],Potency [6],"activity change, negative = inhibition [1]","activity change, negative = inhibition [4]"
CC(=O)Oc1ccc([N+](=O)[O-])cc1CCl,inactive,inactive,–,inactive,inactive,inactive,–,–
CCOC(=O)c1ccc(I)cc1,inactive,80.4 µM (active),–,inactive,inactive,10.1 µM (active),–,–
C[C@H]1c2cccc(O)c2C(O)=C2C(=O)[C@]3(O)C(O)=C(C(N)=O)C(=O)[C@@H](N(C)C)[C@@H]3[C@@H](O)[C@@H]21,inactive,inactive,–,inactive,inactive,inactive,–,–
CC1=Nc2ccc3ccccc3c2C1(C)C,35.6 µM (active),8.94 µM (active),–,inactive,inactive,20 µM (active),–,–
Cc1c(C)c2c(c(C)c1OC(=O)CCC(=O)OCCO)CC[C@@](C)(CCC[C@H](C)CCC[C@H](C)CCCC(C)C)O2,inactive,inactive,–,inactive,–,–,–,–
CS(=O)(=O)c1ccc(-c2cn3ccccc3n2)cc1,27.5 µM (active),24.5 µM (active),–,inactive,inactive,0.456 µM (active),–,–
O=C1C(=O)c2ccccc2C(O)=C1C1CCC(c2ccc(Cl)cc2)CC1 (centres undefined),inactive,inactive,–,inactive,inactive,inactive,–,–
Cc1cc(O)ccc1O,inactive,25.5 µM (active),–,inactive,–,inactive,–,–
Brc1cc(Br)c(Oc2cc(Br)c(Br)cc2Br)cc1Br,inactive,13.8 µM (active),–,inactive,inactive,inactive,–,–
CN1CC(=O)N2[C@H](c3ccc4c(c3)OCO4)c3[nH]c4ccccc4c3C[C@@H]2C1=O,inactive,inactive,–,inactive,–,–,–,–
CC(=O)[C@H]1[C@H](C#N)C[C@H]2[C@@H]3CC=C4C[C@@H](O)CC[C@]4(C)[C@H]3CC[C@@]21C,inactive,inactive,–,inactive,inactive,inactive,–,–
CCCCN(CCCC)C(C(N)=O)c1ccc(OC)cc1 (centres undefined),0.977 µM (active),15.5 µM (active),–,inactive,–,–,–,–
CC(C)C[C@H](NC(=O)[C@H](CCc1ccccc1)NC(=O)CN1CCOCC1)C(=O)N[C@@H](Cc1ccccc1)C(=O)N[C@@H](CC(C)C)C(=O)[C@@]1(C)CO1,inactive,inactive,–,inactive,–,inactive,–,–
CC(C)=CCC1C(=O)N(c2ccccc2)N(c2ccccc2)C1=O,inactive,27.5 µM (active),–,inactive,–,–,–,–
O=Cc1c2ccccc2c(Cl)c2ccccc12,inactive,inactive,–,inactive,inactive,1.38 µM (active),–,–
O=C1NC(=O)c2cc([N+](=O)[O-])ccc21,63.8 µM (active),71.6 µM (active),–,inactive,32 µM (active),28.5 µM (active),–,–
Oc1cc2c(cc1O)[C@H]1c3ccc(O)c(O)c3OC[C@@]1(O)C2,36 µM (active),–,32.1 µM (active),inactive,–,36 µM (active),–,–
Oc1cccc(Nc2ccccc2)c1,37.1 µM (active),13.2 µM (active),–,inactive,29.5 µM (active),11.7 µM (active),–,–
Cc1cccc(N(C)C(=S)Oc2ccc3c(c2)CCC3)c1,inactive,1.74 µM (active),–,inactive,inactive,10.2 µM (active),–,–
Nc1nnc(-c2ccc([N+](=O)[O-])o2)o1,39.9 µM (active),–,–,inactive,inactive,39.9 µM (active),–,–
